Shown are actives, neighbours in structure and some others; about 2.7% of the full set was active somewhere.
NadD inh – NadD (S. aureus) enzyme inhibition; actives 0.78% (n = 360,000); inhibition, % at 20 µM; AID 602399; purified NadD enzyme, colorimetric absorbance read-out; in the data active means inhibition above about 26%
bovine MsrA act – bovine methionine sulfoxide reductase A activation; purified bovine MsrA, absorbance read-out; activation, % at 10.6 µM; actives 0.3% (n = 360,000); AID 602163; in the data active means activation above about 7.5%
MsrA inhibitor – inhibits bovine methionine sulfoxide reductase A; purified bovine MsrA, absorbance read-out; inhibition, % at 15.5 µM; actives 0.75% (n = 360,000); AID 651718; in the data active means inhibition above about 4.5%
rCAG binder – binds r(CAG) RNA repeats. r(CAG) RNA repeat, TO-PRO-1 dye displacement fluorescence. actives 1.3% (n = 370,000). inhibition, % at 3 µM. AID 651821;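 active means inhibition above the plate cutoff, the mean of all test compounds on that plate plus 3 SD, cut at about 35% in these data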;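 further: higher means more dye released from RNA so lower well fluorescence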
rCAG bind conf – r(CAG) RNA repeat binding, confirmation. actives 70% (n = 4,300). inhibition, % at 3 µM. AID 652065. TO-PRO-1 dye displacement fluorescence. shares compounds with rCAG binder;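 active means inhibition above a per-plate cutoff, the mean inhibition of sample wells plus 3 SD, cut at about 35% in these data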;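 further: loss of TO-PRO-1 fluorescence as compound displaces dye from 1x1 AA loop RNA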
dCAG dye counter – counter-screen for rCAG RNA binders: DNA CAG dye complex inhibitors; AID 652068; inhibition, % at 3 µM; actives 94% (n = 4,300); d(CAG) DNA oligo TO-PRO-1 dye displacement, fluorescence; shares compounds with rCAG binder;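 active means inhibition above its plate's cutoff, the mean test-well inhibition plus 3 SD, cut at about 4.8% in these data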;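 further: hits displace the dye from DNA and so lower well fluorescence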
dCAG dye DR – counter-screen for rCAG binders: inhibitors of DNA CAG TO-PRO-1 complex. shares compounds with rCAG binder. DNA CAG/GTC duplex TO-PRO-1 dye displacement fluorescence. IC50, µM. actives 20% (n = 250). AID 686960; in the data active means IC50 below about 10 µM
Numbers stand for hits; - = inactive; . = not tested or not shown.

SMILES | NadD inh | bovine MsrA act | MsrA inhibitor | rCAG binder | rCAG bind conf | dCAG dye counter | others
Cc1cccc(Nc2nnc(SCC(=O)Nc3ccc(C(=O)O)cc3)s2)c1 | - | - | - | - | . | .
O=C(Nn1c(-c2ccncc2)nc2ccccc2c1=O)c1ccc([N+](=O)[O-])cc1Cl | - | - | - | - | . | .
O=C(Nc1ccc(S(=O)(=O)NC2=NCCCCC2)cc1)c1ccco1 | - | - | - | - | . | .
CCNC(=O)C1(C)CCCN(CC(=O)c2ccccc2OC)C1 (stereo unspecified) | - | - | - | - | . | .
O=C1CC(c2ccccc2)=NN1c1ccccc1 | - | - | - | 53 | - | 4.8
O=C(O)C(Cc1ccccc1)N1C(=O)c2c(Cl)c(Cl)c(Cl)c(Cl)c2C1=O (stereo unspecified) | - | - | - | 50.5 | 53.5 | 17.2
CCN(CC)c1ccc(C=Nn2c(-c3ccc(F)cc3)n[nH]c2=S)c(O)c1 | . | . | . | 64 | 52 | 16
CSc1nnc(NC(=O)c2nc(S(=O)(=O)Cc3cccc(C)c3)ncc2Cl)s1 | - | - | - | 37.3 | - | 4.5
Cc1cc(C)c(S(=O)(=O)Nc2nnc(C3CCCCC3)s2)c(C)c1 | - | - | - | 72 | 59 | 25
O=C1c2ccccc2-c2n[nH]c(=O)c3ccc(N4CCCCC4)c1c23 | - | - | - | 37.2 | - | 6.8
COc1cc2c(cc1OC)CN(S(=O)(=O)c1ccc(Cl)nc1)CC2 | - | - | - | - | . | .
CCCCOc1ccc(C(=O)Nc2ccc(S(=O)(=O)Nc3onc(C)c3C)cc2)cc1 | - | - | - | 77.2 | 53.5 | 21.0
COc1cccc(OCC(=O)NNC(=S)Nc2ccc(Cl)cc2Cl)c1 | - | - | - | 57 | 47 | 15
CCn1c2ccccc2c2cc(/C=N/NC(=O)c3cc(O)cc(O)c3)ccc21 | - | - | - | 38 | 37 | 21
CCOC(=O)N(C)c1c(CC)nc2c(OCc3cc(Cl)cc(Cl)c3)cccn12 | - | - | - | - | . | .
O=C(CCCN1C(=O)/C(=C\c2ccccc2)SC1=S)Nc1ccc(O)cc1C(=O)O | - | - | - | 80 | 68 | 32
O=C(O)c1cccc2c1C(=O)c1ccc(-c3ccc(F)cc3OCc3ccccc3)cc1S2(=O)=O | - | - | . | . | . | .
Fc1ccc(-c2nc3ccc(Cl)cn3c2Cc2ccccc2C(F)(F)F)cc1 | - | - | - | 38 | - | -
CC(C(=O)Nc1ccc(O)cc1C(=O)O)N1C(=O)/C(=C\c2cccs2)SC1=S (stereo unspecified) | - | - | - | 80 | 80 | 41
Cc1ccc(/C=C2\SC(=S)N(C(Cc3ccccc3)C(=O)O)C2=O)cc1 (stereo unspecified) | - | - | - | 42.2 | 80.2 | 37.1
Cc1nc2ccc(NC(=O)C3(C)CCCN(C(C)C)C3)cc2o1 (stereo unspecified) | - | - | - | - | . | .
Cc1ccc(CCC(=O)Nc2ccc([N+](=O)[O-])cc2)o1 | - | - | - | - | . | .
CCN(CC(=O)Nc1ccc(NC(C)=O)cc1)C(=O)CN1C(=O)NC2(CCCC2)C1=O | - | - | - | - | . | .
COc1ccc(OC)c(NC(=O)CSc2sc3c(O)cc(=O)[nH]c3c2C#N)c1 | - | - | - | 47.9 | - | 10.1
COc1ccc(-c2sc(C(=O)c3ccc(Cl)cc3Cl)cc2CC(=O)O)cc1 | - | - | - | 54 | 56 | 17
SMILES | NadD inh | bovine MsrA act | MsrA inhibitor | rCAG binder | rCAG bind conf | dCAG dye counter | others
CCCCCCCCNCCS(=O)(=O)NCc1ccc(OC)cc1 | - | - | - | - | . | .
O=C(Nc1ccc(-c2nc3ccccc3[nH]2)cc1)c1ccccc1NS(=O)(=O)c1ccc(F)cc1 | - | - | - | 92 | 90 | 70
CCCOc1ccc(C(=O)Nc2ccc(S(=O)(=O)Nc3onc(C)c3C)cc2)cc1 | - | - | - | 48.7 | - | 5.2
COc1ccccc1C1CCN(C(=O)c2cnn(-c3ccccc3)c2C)CC1 | - | - | - | - | . | .
Cc1noc(C)c1S(=O)(=O)Nc1ccc2c(c1)C(=O)N([C@@H](C)CO)C[C@H](C)[C@@H](CN(C)Cc1ccc(C(F)(F)F)cc1)OCCCC[C@H](C)O2 | - | - | - | - | . | .
N#CC1=C2SCN(c3ccc(F)cc3)CN2C(=O)CC1c1cccc(F)c1 (stereo unspecified) | - | - | - | - | . | .
Cc1ccccc1-n1c(SC/C(O)=C(\C#N)c2nc3ccccc3[nH]2)nnc1-c1ccncc1 | - | - | - | - | . | .
CCN1CCCSC1=S | - | - | - | - | . | .
C=CCOc1cccc(C2C(C(=O)c3cc4ccccc4o3)=C(O)C(=O)N2c2cc(C)on2)c1 (stereo unspecified) | - | - | - | 66 | 76 | 40
O=C(Nn1c(O)c(C=C2N=c3ccccc3=N2)sc1=S)c1ccccc1Cl | - | - | - | 63.0 | - | 10.7
O=C(O)CCC(=O)N1CCc2cc(S(=O)(=O)N(CCc3ccccc3)Cc3ccccc3)ccc21 | - | - | - | 62.8 | 69.5 | 30.4 | dCAG dye DR=-
O=C(Nc1cc(=O)[nH]c(=O)[nH]1)c1cc(Cl)ccc1Cl | - | - | - | - | . | .
COc1ccccc1-n1c(SCC(=O)Nc2ccccc2C)nc(O)cc1=O | - | - | - | 39.8 | - | 5.9
O=c1[nH]c(=S)[nH]cc1Oc1ccc(Br)cc1Br | - | - | - | - | . | .
COc1ccc(/C=C2\CC3(OC(=O)c4ccco4)CCCN2C3)cc1 (stereo unspecified) | . | . | . | - | . | .
CCCCCN(CCCCC)C(=O)C(CCC(=O)O)NC(=O)c1ccc(Cl)c(Cl)c1 (stereo unspecified) | - | - | - | 54 | 52 | 12
O=C(O)c1ccc(S(=O)(=O)N(Cc2ccccc2)Cc2ccccc2)cc1 | - | - | - | - | . | .
Cc1ccc(S(=O)(=O)/N=C2/NC(=O)/C(=C/c3cc([N+](=O)[O-])ccc3O)S2)cc1 | - | - | - | 88.0 | 66.9 | 24.6
COc1cc(/C=C2\C(=N)N3N=C(S(C)(=O)=O)SC3=NC2=O)cc(OC)c1OCCOc1ccc(C)cc1 | 30.3 | - | - | 57.1 | 88.2 | 57.5
CCOC(=O)c1c(-c2ccc(OC)cc2)csc1NC(=O)CSc1ccccc1 | - | - | - | - | . | .
COC(=O)c1sc(N2C(=O)C(=O)/C(=C(/O)c3ccccc3)C2c2ccco2)nc1C (stereo unspecified) | - | - | - | 37 | - | 6.3
O=C(CSc1ccccc1)NC1CCCCN(Cc2cccc(Cl)c2)C1=O (stereo unspecified) | . | . | . | - | . | .
CCc1ccc(N=C2NC(=O)/C(=C/c3ccc(OCC(=O)O)c(OC)c3)S2)cc1 | - | - | - | 42 | 39 | 12
